Measured values published in the supplement of paper PMC10338343.
± gives the standard deviation. In all, about 8,200 sequences were measured (“pre-steady-state target cleavage rate”: median about 0.024, highest 2% from about 1.3 on). Shown is part of a subset that was picked to be rich in the highest values.

Test system: MIWI (PIWIL1) piRISC loaded with L1MC piRNA (30 nt)
Assay: pre-steady-state target cleavage rate (min^-1); MIWI and MILI are mouse PIWI proteins and EfPiwi is from a freshwater sponge; tags in brackets are library labels; higher = faster piRNA-guided slicing of the target
Settings: guide: L1MC piRNA 5'p-UAACUAAAUACUAUGCAAGCUGUAGGUCCU
Summary of the method: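 For Cleave-'n-Seq, a transcribed, DNA-blocked target RNA library […] met 1 nM active affinity-purified piRISC with one synthetic guide at 33 °C for 0–8 or 0–960 min in HEPES–potassium acetate buffer, with or without 500 nM GTSF1 partner protein. Uncleaved targets were sequenced and normalised to depth and weakly complementary targets, with three trials pooled and k3 capped at 0.0001 min^-1. A burst-and-steady-state fit supplied the pre-steady-state cleavage rate.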

[1] = auxiliary factor: 500 nM mouse GTSF1
[2] = auxiliary factor: none (no GTSF1)
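Also: 1 nM active piRISC with 0.1 nM target library at 33 °C single turnover.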

Sequence	pre-steady-state target cleavage rate [1]	pre-steady-state target cleavage rate [2]
UCCACCUACAGCUUGCAUAUUAUUUAGUUA	1.01 ± 0.075	0.0312 ± 0.007
UCCUGGAACAGCUUGCAUAGUAUUAUGUUA	0.169 ± 0.023	0.013 ± 0.0044
UCCUGGAACAGCUUGCAUAGAUUUUAGUAA	0.0419 ± 0.015	–
UGGACCAUCAGCUUGCAUAGUAUUUAGUAA	1.05 ± 0.053	0.0577 ± 0.013
UCGACGUACAGCUUCCAUAGUAUUUAGUUA	0.0527 ± 0.011	0.00418 ± 0.0013
UCCUGGAACAGCUUGCAUAGUAUUUAAGUUA	0.549 ± 0.034	0.0597 ± 0.014
UGGACCUACAGCUUGCAUAUAUUUAGUUA	0.429 ± 0.067	0.00298 ± 0.0022
UCCACCUCCAGCUUGCAUAGUAUUUAGUUA	0.89 ± 0.033	0.0442 ± 0.0078
UCCUGGAUGUGCUUGCAUAGUAUUUAUUA	0.0179 ± 0.0058	–
UCCUGGAACAGCUUGCUAUGUAUUUAGUAA	0.0313 ± 0.0087	0.00333 ± 0.002
UGGACCUACAAGCUUGCAUAGUAUUUAGUUA	1.03 ± 0.058	0.0528 ± 0.0098
AGGACCUACAGCAUGGAUAGUAUUUAGUUA	1.57 ± 0.086	0.0502 ± 0.0089
UCCACGUACAGCUUGCAUAGUAUUUAGUAA	0.521 ± 0.032	0.0319 ± 0.0057
AGGUACCUACAGCUUGCAUAGUAUUUAGUUA	1.35 ± 0.21	0.481 ± 0.15
UCCUCCUACAGCUUCGAUAGUAUUUAGAAA	0.0755 ± 0.019	–
UCCUGGAUGAGCUUGCAUAGUAUAUACAAA	0.00918 ± 0.0054	–
UCGACCUACAGCUUGGAUAGUAUUUAGAAA	0.372 ± 0.044	0.00679 ± 0.002

Sequence	pre-steady-state target cleavage rate [1]	pre-steady-state target cleavage rate [2]
UCCUCCUACAGCGUGCAUAGUAUUUAGUUA	1.4 ± 0.042	0.0379 ± 0.0072
AGCACCUACAGCUUGCAUACUAUUUAGUUA	0.471 ± 0.099	0.00711 ± 0.0024
UCCUGCUACAGCUUGCAUAGUAUUUAGUUUA	1.17 ± 0.077	0.0574 ± 0.012
AAGACCUACAGCUUGCAUAGUAUUUAGUUA	1.69 ± 0.062	0.0921 ± 0.015
UCCUCCUACCAGCUUGCAUAGUAUUUAGUUA	1.15 ± 0.055	0.0479 ± 0.011
UCCUGGAUGUGCUUGCAUUGUAUUUAGAUA	0.0181 ± 0.0038	0.0063 ± 0.0025
UCCUGGAUGUCGAACGUAUGAUUUUAGUUA	< 0.0001	–
UCCUCCUACAGCUUGGAUAGUAUUUAGUUA	1.44 ± 0.045	0.0511 ± 0.0092
UCGACCUACAGCUUGCAAUCUAUUUAGAAA	0.129 ± 0.033	–
UCCUGCUACAGCAUGCAUAGUAAUUAGUUA	0.73 ± 0.077	0.00723 ± 0.0026
UCCUGGAUGUGCGUUGCAUAGUAUUUAGUUA	0.28 ± 0.032	0.00987 ± 0.0029
UCGACCUACAGCUUACAUAGUAUUUAGUUA	1.59 ± 0.062	0.0382 ± 0.0069
UCCACCUACAGCAUGCAUAGUAUUUAGAUA	0.423 ± 0.045	0.00605 ± 0.0027
UCCACCUACAGCUCGCAUAGUAUUUAGUUA	1.11 ± 0.043	0.0579 ± 0.012
AGGACCUACAGCUUGCAAAGUAUAUAGUUA	0.667 ± 0.049	0.0238 ± 0.0054
UGGACCUACAGCUUGCAAUGUAUUUACAAA	0.0217 ± 0.0068	–
UGGACCUACAGCGUGCAUAGUAUUUAGUUA	1.43 ± 0.065	0.0647 ± 0.013
